S2 tox: cell viability loss in ATXN counter-screen | 0.49% of 400,000 active | AID 651635 | Potency, µM (series often up to 56.7 µM), most hits filed as cytotoxic | S2 cells (HEK-293 line with an ATXN2-luciferase reporter) viability, CellTiter-Fluor protease fluorescence, 24 h; also: nearly all actives have a fitted effect of over 40% in size
KB-V1 cytotox: kills drug-selected multidrug resistant KB-V1 cells | KB-V1 MDR cells viability, CellTiter-Glo, 72 h | Potency, µM (highest dose often 46.1 µM), actives largely listed as cytotoxic | 3.4% of 400,000 active | AID 1347076; also: nearly all actives have a fitted effect of over 60% in size
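Cytotoxicity via CellTiter-Glo luminescence after 72 h compound exposure at 37 degrees C. Cells: drug-selected KB-V1 line, DMEM phenol-red free plus 10% FBS. Compounds tested at multiple concentrations; normalized data fitted to concentration-effect curves.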
HepG2 viability: counter-screen for TGF-b inhibitors: cytotoxicity in HepG2 cells; AID 588856; HepG2 CAGA-GFP viability, ATP luminescence, 18 h; Potency, µM (highest dose often 46.1 µM), usual class: cytotoxic; 0.76% of 410,000 active
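CellTiter-Glo luminescence gave cytotoxicity after 18 hours at 37 degrees C. The cells were HepG2 CAGA-GFP in 1% FBS DMEM, stimulated with 500 pg/mL TGF-beta after compound addition. %Activity was normalised to no-cell wells (complete cell-killing) and DMSO (no toxicity), and curves were fitted and classified.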
TGFb SMAD3 inh: blocks TGF-b signaling. 1.2% of 410,000 active. Potency, µM (titrated, usually from 46.1 µM), most hits filed as inhibitors. HepG2 CAGA-GFP TGF-b/SMAD3 reporter, GFP fluorescence, 18 h; TGF-beta stimulated, 500 pg/mL final; also: nearly all actives have a fitted effect of over 65% in size
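First, reporter cells (HEPG2 CAGA-GFP) rested 2 h at 37 degrees C. Next, compounds were pinned in and TGF-beta added to 500 pg/mL final. After 18 h, GFP was imaged per cell and summed per well.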
KB-3-1 tox: KB-3-1 parental cell cytotoxicity; KB-3-1 viability, CellTiter-Glo ATP luminescence, 72 h; Potency, µM (titrated, usually from 46.1 µM), hits mostly cytotoxic; 1.4% of 400,000 active; AID 1347075; also: nearly all actives have a fitted effect of over 60% in size
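Multi-concentration cytotoxicity screen in KB-3-1 cells grown in DMEM lacking phenol red with 10% FBS. After 72 h at 37 °C with compound, ATP-dependent luminescence was recorded.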
ATXN2 expr inh: reduces ATXN2 reporter expression in HEK-293 cells; Potency, µM (series often up to 57 µM), usual class: inhibitors; HEK-293 ATXN2-luciferase reporter, luminescence, 24 h; 0.72% of 360,000 active; also: nearly all actives have a fitted effect of over 55% in size
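ATXN2-luciferase reporter cells (luciferase flanked by upstream and downstream ATXN2 gene portions) were treated 24 h at 37 °C with compounds at up to 57 uM. SteadyGlo luminescence gave expression; GF-AFC fluorescence gave viability.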
Of the large screens only hits and unclear results are named; the others gave an inactive call; ! = a repeat was not active. Sampled rows, rich in hits. Any-hit rate of the full collection: about 5.9%. Calls follow the shape of the dose curve; as a rule, active = well fitted curve in the direction sought with a large enough effect; inconclusive = small, poorly fitted or top-dose-only effect, or another doubt; inactive = no such curve, though single readings can be large; an effect the other way counts as inactive or inconclusive.

COc1ccc(C2=CC(=O)OC(C)(c3ccccc3)O2)cc1 (stereo not drawn)	KB-V1 cytotox 16.4µM, TGFb SMAD3 inh inconclusive
Cc1cc(C)c2nc(N3CCCC(C(=O)N4CCN(c5ncccn5)CC4)C3)sc2c1 (stereo not drawn)	KB-V1 cytotox 10µM, KB-3-1 tox inconclusive, ATXN2 expr inh inconclusive
COc1cccc(CNC(=O)c2c(OC)cc(=O)n3c2CCN(C(=O)c2csc(C)n2)CC3)c1	none (no result: KB-V1 cytotox, HepG2 viability, TGFb SMAD3 inh, KB-3-1 tox, ATXN2 expr inh)
O=c1oc2ccccc2cc1-c1csc(Cc2nc(-c3ccc(Br)cc3)cs2)n1	S2 tox inconclusive, KB-V1 cytotox inconclusive, KB-3-1 tox inconclusive
Cc1c(C(=O)O)c(O)cc2c1C(=O)c1c(O)c([C@H]3O[C@H](CO)[C@@H](O)[C@H](O)[C@H]3O)c(O)c(O)c1C2=O	none (no result: S2 tox, ATXN2 expr inh)
CCCOC(=O)Nc1nc2ccccc2o1	none
Oc1ccc(NCc2ccc(OCc3ccccc3)cc2)cc1	S2 tox inconclusive, HepG2 viability 10µM!, TGFb SMAD3 inh 15.8µM, KB-3-1 tox inconclusive, ATXN2 expr inh inconclusive
CCOC(=O)c1c(NC(C)=O)sc2c(OCCN(CC)CC)c(Br)ccc12	S2 tox inconclusive, ATXN2 expr inh inconclusive
Cc1ccc(NS(=O)(=O)c2cc(C(=O)N3CCc4ccccc4C3)ccc2Cl)cc1	KB-V1 cytotox 16µM, TGFb SMAD3 inh inconclusive
CC(C)c1ccc2oc(-c3cccc(NC(=O)c4ccc5c(c4)OCCO5)c3)nc2c1	none
Cc1cc2oc(C(=O)Nc3ccc(S(N)(=O)=O)cc3)cc(=O)c2cc1C	none
CN(C)CCCNc1c2ccccc2nc2ccccc12	S2 tox inconclusive, KB-V1 cytotox 11.6µM, TGFb SMAD3 inh inconclusive, KB-3-1 tox 1.64µM, ATXN2 expr inh inconclusive
COc1cccc(NC(=O)c2ccc(NC(=O)C(C)(C)C)cc2)c1	KB-V1 cytotox 23.1µM
Cc1ccc(C(C)C)c(OCCCN(C)Cc2ccccc2)c1	KB-V1 cytotox 12µM, TGFb SMAD3 inh inconclusive
COc1ccc(OC)c(NC(=O)CN(Cc2ccc(F)cc2)C2CCCCC2)c1	KB-V1 cytotox inconclusive, TGFb SMAD3 inh inconclusive, KB-3-1 tox 16µM
Cc1cccc(CNC(=O)c2cnn(-c3nccc(-c4cc5ccccc5o4)n3)c2C2CC2)n1	none (no result: KB-V1 cytotox, HepG2 viability, TGFb SMAD3 inh, KB-3-1 tox, ATXN2 expr inh)
c1csc(Cn2c(-c3cccs3)nc3ccccc32)c1	KB-V1 cytotox 21µM, KB-3-1 tox inconclusive
Cc1ccc(OCCN2CCN(C(=O)CCC(=O)Nc3nnc(CC(C)C)s3)CC2)cc1	KB-V1 cytotox 8.2µM, TGFb SMAD3 inh 11.2µM, KB-3-1 tox inconclusive
O=C(C[n+]1cccc2cccc(O)c21)c1ccc(F)cc1	none (no result: S2 tox, ATXN2 expr inh)
Cc1nn(-c2ccccn2)c2c1-c1nc(N)sc1CC2	KB-V1 cytotox inconclusive, KB-3-1 tox inconclusive (no result: S2 tox, ATXN2 expr inh)
CC(O)(c1ccccc1)c1nc(-c2csc3ccccc23)cs1 (stereo not drawn)	TGFb SMAD3 inh inconclusive
Cc1ccc2c(c1)N(C)/C(=C/c1cccc[n+]1C)S2	HepG2 viability 11µM, KB-3-1 tox 0.92µM, ATXN2 expr inh inconclusive
CCN(CC)C(=O)C1CCC(CNS(=O)(=O)c2cccc3cccnc23)CC1 (stereo not drawn)	none
O=C(NC1CCCCC1)N1CCC(c2nc(-c3ccc(S(=O)(=O)N4CCCC4)cc3)no2)CC1	KB-V1 cytotox 2.59µM, TGFb SMAD3 inh inconclusive, KB-3-1 tox 8.2µM, ATXN2 expr inh inconclusive
Cc1ccc(S(=O)(=O)c2nc(-c3cccc(Br)c3)oc2N2CCCCCC2)cc1	none
CS(=O)(=O)N1CCCC(c2nc(-c3ccc(S(=O)(=O)NCc4ccccc4)cc3)no2)C1 (stereo not drawn)	KB-V1 cytotox 3.26µM, KB-3-1 tox inconclusive, ATXN2 expr inh inconclusive

Screening data (PubChem BioAssay)
